These results are taken from PubChem BioAssay (NCATS).

Test [1] can be described thus: Quantitative High-Throughput drug screen in 47 multiple myeloma cell lines against the NCATS MIPE library collection: KMS27_JCRB cell viability assay (AID 1918970). Note: nearly all actives have a fitted effect of over 30% in size. The essentials: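 ATP-based viability (CellTiter-Glo luminescence) is measured in cells treated 48 h with approved and investigational drugs at 37 °C. Controls are DMSO-only wells for full viability and media-only wells for none.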

Test [2] can be described thus: Quantitative High-Throughput drug screen in 47 multiple myeloma cell lines against the NCATS MIPE library collection: KMS12BM_JCRB cell viability assay (AID 1918971). Note: nearly all actives have a fitted effect of over 35% in size. The gist of the method:
(§1)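 Luminescent ATP measurement with CellTiter-Glo gives viability, scaled between DMSO-only wells (100%) and media-only wells (0%). Cells, 500 per well, faced library compounds for 48 hours at 37C.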

Test [3] is described as follows: Quantitative High-Throughput drug screen in 47 multiple myeloma cell lines against the NCATS MIPE library collection: KMS12PE_JCRB cell viability assay (AID 1918972). Note: nearly all actives have a fitted effect of over 30% in size. The essentials: as §1
The nature of test [4]: Quantitative High-Throughput drug screen in 47 multiple myeloma cell lines against the NCATS MIPE library collection: KMS20_JCRB cell viability assay (AID 1918973). Note: nearly all actives have a fitted effect of over 45% in size. The essentials: (§2)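 Viability readout: CellTiter-Glo luminescence following 5 min room-temperature incubation with reagent. Prior exposure: 48 h, 37C, humidified 5% CO2, 500 cells per well.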
Test [5] is described as follows: Quantitative High-Throughput drug screen in 47 multiple myeloma cell lines against the NCATS MIPE library collection: MOLP8_DSMZ cell viability assay (AID 1918977). Note: nearly all actives have a fitted effect of over 45% in size. The essentials:
(§3)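 qHTS format: cells plated (500/well), pin-dosed with MIPE 4.0 compounds, kept 48 h at 37 °C. Readout was CellTiter-Glo luminescence, median RLU.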

Test [6] is described as follows: Quantitative High-Throughput drug screen in 47 multiple myeloma cell lines against the NCATS MIPE library collection: NCIH929_DSMZ cell viability assay (AID 1918978). Note: nearly all actives have a fitted effect of over 35% in size. The gist of the method:
as §3

The nature of test [7]: Quantitative High-Throughput drug screen in 47 multiple myeloma cell lines against the NCATS MIPE library collection: MM1S_ATCC cell viability assay (AID 1918980). Note: nearly all actives have a fitted effect of over 45% in size. The essentials: as §3
The nature of test [8]: Quantitative High-Throughput drug screen in 47 multiple myeloma cell lines against the NCATS MIPE library collection: LP1_DSMZ cell viability assay (AID 1918982). Note: nearly all actives have a fitted effect of over 35% in size. The gist of the method: as §3
Test [9] is described as follows: Quantitative High-Throughput drug screen in 47 multiple myeloma cell lines against the NCATS MIPE library collection: KMS28PE_JCRB cell viability assay (AID 1918983). Note: nearly all actives have a fitted effect of over 35% in size. The gist of the method: as §3
Test [10] can be described thus: Quantitative High-Throughput drug screen in 47 multiple myeloma cell lines against the NCATS MIPE library collection: OPM1_PLB cell viability assay (AID 1918989). Note: nearly all actives have a fitted effect of over 40% in size. The essentials: as §3
Test [11] is described as follows: Quantitative High-Throughput drug screen in 47 multiple myeloma cell lines against the NCATS MIPE library collection: KMS21BM_JCRB cell viability assay (AID 1918974). As to conditions: ATP luminescence, 48 h; viability: at 45.8 µM (top of the series) unless noted. The essentials:
as §2

Test [12] in a line: Quantitative High-Throughput drug screen in 47 multiple myeloma cell lines against the NCATS MIPE library collection: MMM1_PLB cell viability assay (AID 1918976). Note: nearly all actives have a fitted effect of over 35% in size. The gist of the method: as §3
A short description of test [13]: Quantitative High-Throughput drug screen in 47 multiple myeloma cell lines against the NCATS MIPE library collection: OCIMY1_PLB cell viability assay (AID 1918979). Note: nearly all actives have a fitted effect of over 35% in size. The essentials:
as §3

Test [14] can be described thus: Quantitative High-Throughput drug screen in 47 multiple myeloma cell lines against the NCATS MIPE library collection: MM1R_ATCC cell viability assay (AID 1918981). Note: nearly all actives have a fitted effect of over 35% in size. The essentials: as §3
Test [15] is described as follows: Quantitative High-Throughput drug screen in 47 multiple myeloma cell lines against the NCATS MIPE library collection: L363_DSMZ cell viability assay (AID 1918984). Note: nearly all actives have a fitted effect of over 40% in size. The essentials: as §3
Test [16] is described as follows: Quantitative High-Throughput drug screen in 47 multiple myeloma cell lines against the NCATS MIPE library collection: OCIMY5_PLB cell viability assay (AID 1918988). Note: nearly all actives have a fitted effect of over 65% in size. The essentials:
as §3

Test [17] is described as follows: Quantitative High-Throughput drug screen in 47 multiple myeloma cell lines against the NCATS MIPE library collection: KMS26_JCRB cell viability assay (AID 1918975). Note: nearly all actives have a fitted effect of over 45% in size. The gist of the method:
as §1

Test [18] in a line: Quantitative High-Throughput drug screen in 47 multiple myeloma cell lines against the NCATS MIPE library collection: OCIMY7_PLB cell viability assay (AID 1918987). Note: nearly all actives have a fitted effect of over 65% in size. The essentials:
as §3

A short description of test [19]: Quantitative High-Throughput drug screen in 47 multiple myeloma cell lines against the NCATS MIPE library collection: SKMM1_PLB cell viability assay (AID 1919863). Note: nearly all actives have a fitted effect of over 35% in size. As to conditions: SKMM1 myeloma viability, CellTiter-Glo ATP, 48 h; viability: active compounds read low. The essentials:
as §3

Test [20] can be described thus: Quantitative High-Throughput drug screen in 47 multiple myeloma cell lines against the NCATS MIPE library collection: KMS34_JCRB cell viability assay (AID 1918985). Note: nearly all actives have a fitted effect of over 40% in size. The essentials:
as §3

Inconclusive results are not listed. Unmarked numbers belong to inactive results. Active and inactive are the calls of the source. Calls come from the whole dose curve; as a rule, active = well fitted curve in the direction sought with a large enough effect; inconclusive = small, poorly fitted or top-dose-only effect, or another doubt; inactive = no such curve, though single readings can be large; an effect the other way counts as inactive or inconclusive.
Potency is the fitted concentration of half-maximal effect.

With `Cn1c(=O)c2[nH]cnc2n(C)c1=O`, the Potency entry in [1], in [2], in test [3], in test [4], in test [5] and in test [6] was “inactive” each time. The Potency result in [8], in [9] and in [10] was “inactive” throughout. Further, the Potency in test [7] was 23500 nM (active).
On to `O=C(Nc1ccc([N+](=O)[O-])cc1Cl)c1cc(Cl)ccc1O`, for which the Potency was 1480 nM (active) in test [2]; 469 nM (active) in test [3]; 590 nM (active) in test [4]; 1050 nM (active) in test [11]; 743 nM (active) in [12]; 1660 nM (active) in test [5]. The Potency in test [6] is 1050 nM (active); in test [13], 2960 nM (active); in [7], 1180 nM (active); in test [14], 1660 nM (active); in test [8], 743 nM (active); in [9], 2090 nM (active). Further, the Potency was 1050 nM (active) in test [15], 1660 nM (active) in test [16] and 833 nM (active) in [10].
Turning to `CC(=O)OCC(CCn1cnc2cnc(N)nc21)COC(C)=O`, the Potency result in [2], in test [3], in test [4], in [5], in test [6] and in [13] was “inactive” in each case. Besides, the Potency result in test [14], in test [8], in test [9], in [15] and in test [16] was “inactive” throughout. Moreover, in test [10], the Potency was 1.2 nM (active).
Take `CS(=O)(=O)Nc1ccc([N+](=O)[O-])cc1Oc1ccccc1`: the Potency result in test [1], in [3], in [6], in test [13] and in test [15] was “inactive” throughout. In addition, the Potency in [2] was 20900 nM (active); in test [7] it was 16600 nM (active); in test [14] it was 20900 nM (active); in test [9] it was 187 nM (active); in test [16] it was 11800 nM (active).
As to `CC#C[C@]1(O)CC[C@H]2[C@@H]3CCC4=CC(=O)CCC4=C3[C@@H](c3ccc(N(C)C)cc3)C[C@@]21C`, the Potency in test [2] is 1180 nM (active); in test [3], 469 nM (active); in test [4], 743 nM (active); in [17], 4180 nM (active); in [5] it was 2350 nM (active); in [6], 418 nM (active). The Potency in test [13] was 3720 nM (active); in test [7], 187 nM (active); in test [14] it was 743 nM (active); in test [8], 2640 nM (active); in [9], 1320 nM (active); in test [15], 2640 nM (active). Moreover, the values for the Potency in test [18], in test [16] and in test [10] were 1180 nM (active), 833 nM (active) and 1480 nM (active), respectively.
For the compound `COc1ccccc1OCC(O)CN1CCN(CC(=O)Nc2c(C)cccc2C)CC1` (stereo not drawn), the Potency result in test [1], in test [2], in test [3], in test [4], in test [17] and in test [14] was “inactive” each time. For the same compound, the Potency entry in test [8], in test [15] and in [10] was “inactive” throughout. The viability in test [19] was 110%.
Regarding `O=C1c2c(O)ccc(O)c2C(=O)c2c(NCCNCCO)ccc(NCCNCCO)c21`, the Potency in test [2] is 1050 nM (active); in test [3] it was 2960 nM (active); in test [4], 132 nM (active); in test [11] it was 1480 nM (active); in [17] it was 2350 nM (active); in test [5], 1320 nM (active). Further, the Potency in [6] was 526 nM (active); in test [13] it was 13200 nM (active); in [7] it was 46.9 nM (active); in [14], 105 nM (active); in [8], 5900 nM (active); in [9] it was 935 nM (active). Besides, the Potency in test [15] was 2350 nM (active); in test [20], 2960 nM (active); in test [18], 1050 nM (active); in test [16], 1320 nM (active); in test [10], 935 nM (active).
Take `Cc1cn([C@H]2C=C[C@@H](CO)O2)c(=O)[nH]c1=O`: the Potency entry in test [1], in test [3], in test [5], in test [6], in test [13] and in test [8] was “inactive” throughout. Also, the Potency result in test [9], in test [15], in [20] and in test [10] was “inactive” in each case. Besides, the viability in [11] was 91.7% [at 92.2 µM] (active).
With `CC1(C)O[C@H]2CC(=O)OC[C@]23[C@H]2CC[C@@]4(C)[C@H](c5ccoc5)OC(=O)[C@H]5O[C@]54[C@]2(C)C(=O)C[C@@H]13`, the Potency result in test [1], in [2], in test [3], in test [4], in test [11] and in test [17] was “inactive” throughout. Moreover, the Potency result in test [5], in test [6], in test [13], in test [7], in test [14] and in [8] was “inactive” each time. In addition, the Potency entry in [9] was “inactive”.
For `CS(=O)(=O)CCNCc1ccc(-c2ccc3ncnc(Nc4ccc(OCc5cccc(F)c5)c(Cl)c4)c3c2)o1`, the Potency is 10500 nM (active) in test [1]; 20900 nM (active) in test [2]; 4690 nM (active) in test [3]; 1480 nM (active) in [4]; 11800 nM (active) in test [11]; 26400 nM (active) in test [5]. The Potency in test [6] was 264 nM (active); in [7], 166 nM (active); in test [14], 18700 nM (active); in [8] it was 18700 nM (active); in [9], 26400 nM (active); in test [15], 9350 nM (active). Moreover, the Potency is 74.3 nM (active) in test [16] and 6620 nM (active) in test [10].
For the compound `NC(=O)NO`, the Potency is 1480 nM (active) in [2]; 833 nM (active) in [3]; 93.5 nM (active) in [4]; 3320 nM (active) in test [5]; 743 nM (active) in test [6]; 662 nM (active) in test [13]. For the same compound, the Potency in test [7] was 935 nM (active); in test [14], 1180 nM (active); in test [8], 2640 nM (active); in test [9], 2350 nM (active); in [15], 5900 nM (active); in test [16], 235 nM (active). Also, in [10], the Potency was 833 nM (active).
For the compound `CN(C)CCCN1c2ccccc2CCc2ccc(Cl)cc21`, the Potency in [2] is 18700 nM (active); in test [3], 11800 nM (active); in test [4], 1870 nM (active); in test [17] it was 1660 nM (active); in test [6], 469 nM (active); in [7] it was 743 nM (active). Further, the Potency in test [14] was 1480 nM (active); in [9] it was 14800 nM (active); in test [15], 16600 nM (active); in test [16], 418 nM (active); in test [10], 14800 nM (active).
Turning to `CN(C)C(=O)C(CCN1CCC(O)(c2ccc(Cl)cc2)CC1)(c1ccccc1)c1ccccc1`, the Potency result in test [1], in [3] and in test [15] was “inactive” throughout. The Potency is 14800 nM (active) in test [4]; 16600 nM (active) in [17]; 23500 nM (active) in test [6]; 20900 nM (active) in test [7]; 20900 nM (active) in test [14]; 14800 nM (active) in [9]. The values for the Potency in [16], in [10] and in [19] were 16600 nM (active), 23500 nM (active) and 23500 nM (active), respectively.
